Screening data (PubChem BioAssay)
Hits are enriched below; roughly 3.5% of the tested compounds scored in any of these assays.
MITF inh = inhibitors of human MITF | O75030 | AlphaScreen MITF homodimerization, bead proximity signal | inhibition, % at 2.6 µM | 650,000 compounds, 0.91% hits | AID 1259374; in the data active = inhibition above about 50%
FBW7 act = human FBW7 E3 ligase activation, primary screen; normalized activity (activation), % at 26.1 µM; AlphaScreen FBW7–phospho-cyclin E peptide binding, activator screen; AID 1259310; 650,000 compounds, 0.13% hits; in the data active = normalized activity above about 1.9%;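 also: purified mutant Fbw7 with reduced substrate affinity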
Target sequence (Q969H0 whole entry, looked up): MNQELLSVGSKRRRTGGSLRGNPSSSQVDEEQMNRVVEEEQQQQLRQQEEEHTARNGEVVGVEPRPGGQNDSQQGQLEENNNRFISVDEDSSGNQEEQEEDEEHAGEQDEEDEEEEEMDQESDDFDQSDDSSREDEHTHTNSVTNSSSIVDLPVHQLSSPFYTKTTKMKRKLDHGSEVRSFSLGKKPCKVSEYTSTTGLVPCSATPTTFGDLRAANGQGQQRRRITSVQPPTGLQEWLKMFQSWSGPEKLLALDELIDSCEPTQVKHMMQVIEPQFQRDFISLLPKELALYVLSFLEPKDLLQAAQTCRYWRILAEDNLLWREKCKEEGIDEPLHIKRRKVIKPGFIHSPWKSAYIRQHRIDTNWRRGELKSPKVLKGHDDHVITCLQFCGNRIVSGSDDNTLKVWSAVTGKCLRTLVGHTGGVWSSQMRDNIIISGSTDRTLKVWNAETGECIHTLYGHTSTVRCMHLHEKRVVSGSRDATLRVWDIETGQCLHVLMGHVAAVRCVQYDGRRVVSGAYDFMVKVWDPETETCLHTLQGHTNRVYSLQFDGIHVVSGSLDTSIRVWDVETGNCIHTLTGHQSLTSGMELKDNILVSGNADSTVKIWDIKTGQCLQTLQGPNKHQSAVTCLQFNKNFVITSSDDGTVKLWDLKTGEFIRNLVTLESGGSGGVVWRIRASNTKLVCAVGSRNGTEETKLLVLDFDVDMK
GPR151 ag = human GPR151 activation. PathHunter beta-arrestin GPR151 cells, luminescence. AID 1508602. Q8TDV0. activation, % at 11.2 µM. 650,000 compounds, 1% hits; in the data active = activation above about 4.9%
TEAD-YAP block = TEAD-YAP interaction inhibition | HEK-TIYL cells, TEAD-Gal4/YAP UAS-luciferase luminescence | inhibition, % at 9.12 µM | 640,000 compounds, 1.4% hits; in the data active = inhibition above about 32%
MITF confirm = confirmation of human MITF inhibitors. shares compounds with MITF inh. AlphaScreen MITF homodimerization, biotin/His-MITF beads. inhibition, % at 2.6 µM. 4,700 compounds, 16% hits. AID 1259372;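 active = inhibition above a cutoff derived from the DMSO control wells, cut at about 28% in these data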;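 also: inhibitors lower the bead chemiluminescence by keeping MITF from dimerizing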
AS interf DR = optically interferes with AlphaScreen signal in dose response. AlphaScreen optical interference counterscreen, cell-free. 480 compounds, 6% hits. shares compounds with MITF inh. IC50, µM. AID 1259373; call rule not given here
AlphaScreen intf2 = AlphaScreen optical interference, counter-screen; shares compounds with MITF inh; LysRS AlphaScreen counterscreen, signal interference, triplicate; inhibition, % at 2.6 µM; 4,700 compounds, 7.6% hits;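 active = inhibition above a cutoff derived from the DMSO control wells, cut at about 30% in these data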
Hits are given with their value.

Results for CC(C)(C)c1ccc(OCCCN2C(=O)C(=O)c3ccccc32)cc1 ?
MITF inh: inactive; FBW7 act: inactive; GPR151 ag: inactive; TEAD-YAP block: inactive

Results for CC(C)(C)C1=NN(CC(=O)NC2CC2)C(=O)c2cc3sccc3n2C1 ?
MITF inh: inactive; FBW7 act: inactive; GPR151 ag: inactive; TEAD-YAP block: inactive

How did OCCNc1nc(Nc2ccncn2)nc2c1ncn2C1CCCCC1 do in these assays?
MITF inh: inactive; FBW7 act: inactive; GPR151 ag: inactive; TEAD-YAP block: inactive

Results for O=C(CSc1cn(CCNC(=O)c2ccc(F)cc2)c2ccccc12)NCC1CCCO1 (centres undefined) ?
MITF inh: inactive; FBW7 act: inactive; GPR151 ag: inactive; TEAD-YAP block: inactive

What do the screens show for `c1ccc2c(c1)ncn2CC1CCN(Cc2cn3ccccc3n2)CC1`?
MITF inh: 89.2; FBW7 act: inactive; GPR151 ag: inactive; TEAD-YAP block: inactive; MITF confirm: 28.6; AS interf DR: inactive; AlphaScreen intf2: inactive

What do the screens show for `CC(C)(C)C(=O)NCCNc1ccc(Cl)cc1[N+](=O)[O-]`?
MITF inh: 86.9; FBW7 act: inactive; GPR151 ag: inactive; TEAD-YAP block: inactive; MITF confirm: inactive; AlphaScreen intf2: inactive

Results for COc1cc(CN2CCN(C/C=C/c3ccccc3)CC2)ccc1O ?
MITF inh: 52.0; FBW7 act: inactive; GPR151 ag: inactive; TEAD-YAP block: inactive; MITF confirm: inactive; AlphaScreen intf2: inactive

How did O=C(O)c1cc(-n2cccc2)ccc1Cl do in these assays?
MITF inh: 79; FBW7 act: inactive; GPR151 ag: inactive; TEAD-YAP block: inactive; MITF confirm: 64; AS interf DR: inactive; AlphaScreen intf2: inactive

What do the screens show for `CCC(C)N(C(C)CC)S(=O)(=O)c1ccc([N+](=O)[O-])cc1` (centres undefined)?
MITF inh: inactive; FBW7 act: inactive; GPR151 ag: inactive; TEAD-YAP block: inactive

What do the screens show for `CC(C)CC(=O)N1CCC(C2(CCc3ccccc3)NC(=O)N(CCN(C)C)C2=O)CC1` (centres undefined)?
MITF inh: inactive; FBW7 act: inactive; GPR151 ag: inactive; TEAD-YAP block: inactive

What do the screens show for `CC(C)(c1ccccc1)c1ccc(OCC(O)CNC2CCS(=O)(=O)C2)cc1` (centres undefined)?
MITF inh: 77; FBW7 act: inactive; GPR151 ag: inactive; TEAD-YAP block: inactive; MITF confirm: inactive; AlphaScreen intf2: inactive

Results for CN(C)c1ccc(CN(C(=O)c2ccccc2[N+](=O)[O-])C2CCS(=O)(=O)C2)cc1 (centres undefined) ?
MITF inh: inactive; FBW7 act: inactive; GPR151 ag: inactive; TEAD-YAP block: inactive

Results for CCC[C@@H]1NC(=O)[C@H]2CN(Cc3cnn(-c4ccccc4OC)c3)CCN2C1=O ?
MITF inh: 51; FBW7 act: inactive; GPR151 ag: inactive; TEAD-YAP block: inactive; MITF confirm: inactive; AlphaScreen intf2: inactive

Results for CC1CN(C2CCN(S(=O)(=O)c3ccc4ccccc4c3)CC2)CC(C)O1 (centres undefined) ?
MITF inh: 52; FBW7 act: inactive; GPR151 ag: inactive; TEAD-YAP block: inactive; MITF confirm: inactive; AlphaScreen intf2: inactive

What do the screens show for `CCCCn1c(CNC(=O)c2ccc(OC)c(OC)c2)nnc1SC(C)C(=O)Nc1sc2c(c1C(=O)OCC)CCCC2` (centres undefined)?
MITF inh: inactive; FBW7 act: inactive; GPR151 ag: inactive; TEAD-YAP block: inactive

Results for CCC(C)NC(=O)CN1CCN(Cc2ccc(C)cc2)C1=O (centres undefined) ?
MITF inh: inactive; FBW7 act: inactive; GPR151 ag: inactive; TEAD-YAP block: inactive

What do the screens show for `O=C(Nc1nnc(-c2ccco2)o1)c1ccc([N+](=O)[O-])o1`?
MITF inh: 55; FBW7 act: inactive; GPR151 ag: inactive; TEAD-YAP block: inactive; MITF confirm: inactive; AlphaScreen intf2: inactive

How did COCCNCCCOc1c(C)cccc1C(C)(C)C do in these assays?
MITF inh: inactive; FBW7 act: inactive; GPR151 ag: inactive; TEAD-YAP block: inactive

What do the screens show for `CN1CCC(N2CCN(c3ccc(Cl)cc3)CC2)CC1`?
MITF inh: inactive; FBW7 act: inactive; GPR151 ag: inactive; TEAD-YAP block: inactive

How did Cc1ccccc1S(=O)(=O)NNC(=O)C(=O)NNc1ccccn1 do in these assays?
MITF inh: 54; FBW7 act: inactive; GPR151 ag: inactive; TEAD-YAP block: inactive; MITF confirm: 47; AlphaScreen intf2: 75

Results for O=C1N[C@H](CO)C(=O)N2CCN(C(=O)Oc3ccc(Cl)cc3)C[C@H]12 ?
MITF inh: inactive; FBW7 act: inactive; GPR151 ag: inactive; TEAD-YAP block: inactive

How did Clc1ccccc1-c1ncc2ccccn12 do in these assays?
MITF inh: 63; FBW7 act: inactive; GPR151 ag: inactive; TEAD-YAP block: inactive; MITF confirm: inactive; AlphaScreen intf2: 36

Results for COC(=O)c1sc2ncn(Cc3ccccc3F)c(=O)c2c1C ?
MITF inh: inactive; FBW7 act: inactive; GPR151 ag: inactive; TEAD-YAP block: inactive

Results for Cc1ccnc(NC(=O)CSC2=NC(=O)C(c3ccccc3)C(=O)N2)c1 (centres undefined) ?
MITF inh: 93; FBW7 act: inactive; GPR151 ag: inactive; TEAD-YAP block: inactive; MITF confirm: inactive; AlphaScreen intf2: inactive

What do the screens show for `CCS(=O)(=O)NCCc1csc2nc(-c3ccccc3)nn12`?
MITF inh: inactive; FBW7 act: inactive; GPR151 ag: inactive; TEAD-YAP block: inactive

What do the screens show for `COCCNCCOc1ccc(C(C)C)c(C)c1`?
MITF inh: 60; FBW7 act: inactive; GPR151 ag: inactive; TEAD-YAP block: inactive; MITF confirm: inactive; AlphaScreen intf2: inactive

Results for CC(C)NC(=O)c1cc(=O)[nH]c2ccc(S(=O)(=O)N3CCCCCC3)cc12 ?
MITF inh: inactive; FBW7 act: inactive; GPR151 ag: inactive; TEAD-YAP block: inactive

What do the screens show for `CCCCN1C(=O)C(=O)C2=C(C)OC3(O)c4ccccc4C(O)(O)C213` (centres undefined)?
MITF inh: inactive; FBW7 act: inactive; GPR151 ag: inactive; TEAD-YAP block: inactive

How did N#CC1=C(N)C(C#N)(C#N)C(c2ccccc2F)C2CN(Cc3ccccc3)CC=C12 (centres undefined) do in these assays?
MITF inh: inactive; FBW7 act: inactive; GPR151 ag: inactive; TEAD-YAP block: inactive

Results for O=[N+]([O-])c1ccc(OCCNCc2ccco2)cc1 ?
MITF inh: 56; FBW7 act: inactive; GPR151 ag: inactive; TEAD-YAP block: inactive; MITF confirm: inactive; AlphaScreen intf2: inactive

How did CC1CCCC(N2CCN(Cc3ccccn3)CC2)C1 (centres undefined) do in these assays?
MITF inh: 72; FBW7 act: inactive; GPR151 ag: inactive; TEAD-YAP block: inactive; MITF confirm: inactive; AlphaScreen intf2: inactive

How did CC(=O)N1CCN(C(=O)COc2ccc(Br)cc2)CC1 do in these assays?
MITF inh: 53; FBW7 act: inactive; GPR151 ag: inactive; TEAD-YAP block: inactive; MITF confirm: inactive; AlphaScreen intf2: inactive

What do the screens show for `Cn1c(CN2CCOCC2)nc(=O)c2ccccc21`?
MITF inh: 53; FBW7 act: inactive; GPR151 ag: inactive; TEAD-YAP block: inactive; MITF confirm: inactive; AlphaScreen intf2: inactive

Results for CC(C)CC(C(=O)Nc1nc(-c2ccc(Br)cc2)cs1)N1C(=O)c2ccccc2C1=O (centres undefined) ?
MITF inh: inactive; FBW7 act: inactive; GPR151 ag: inactive; TEAD-YAP block: inactive
